The record followed here is PubChem BioAssay (NCATS).

The subject of assay [1] is CRL-7250. The assay can be described thus: Cytotoxic Profiling of Annotated Libraries Using Quantitative High-Throughput Screening (AID 1296008). The conditions noted are these: Five cell lines viability, CellTiter-Glo ATP luminescence, 48-72 h; max response: stronger effect = lower value. Summed up:
(§1)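 Compounds were pin-transferred onto cells and incubated 48 or 72 hr at 37 degree Celsius, 95% humidity. CellTiter-Glo was added, plates sat 10 min at room temperature, then ATP-coupled luminescence was imaged as the viability read-out.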
(ATP-based viability assays read luminescence as a measure of living cells.)

Assay [2] deals with HEK293. The description is as above. The settings on record: Five cell lines viability, CellTiter-Glo ATP luminescence, 48-72 h; max response: stronger effect = lower value. The gist of the method: as §1
Assay [3] deals with HaCat. Described as above. The conditions noted are these: Five cell lines viability, CellTiter-Glo ATP luminescence, 48-72 h; max response: stronger effect = lower value. The gist of the method:
as §1

The subject of assay [4] is NIH3T3. Described as above. The conditions noted are these: Five cell lines viability, CellTiter-Glo ATP luminescence, 48-72 h; max response: stronger effect = lower value. Summed up: as §1
Assay [5] deals with HEK293T. Kind of assay: qHTS assay to identify novel small-molecules to repurpose for Merkel cell carcinoma treatment (AID 1296009). The conditions noted are these: MCC and control cell lines, CellTiter-Glo viability, 72 h; at 44.8 µM (top of the series) unless noted. Summed up:
(§2)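 Viability readout: ATP luminescence (CellTiter-Glo) after 72 hr drug exposure at 37 degree celsius. Dose-response format was 8 points for NPC and 11 points for MIPE; data normalized to in-plate controls.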
On the technique in general: In qHTS, concentration-response curves come from the screen itself.

Assay [6] deals with MCC-13. The description is as above. The settings on record: MCC and control cell lines, CellTiter-Glo viability, 72 h; series mostly up to 46 µM. The gist of the method:
as §2

For assay [7], the system named is MCC-26. The assay is described as above. The settings on record: MCC and control cell lines, CellTiter-Glo viability, 72 h; series mostly up to 46 µM. The gist of the method: as §2
For assay [8], the system named is MKL-1. Described as above. The conditions noted are these: MCC and control cell lines, CellTiter-Glo viability, 72 h; series mostly up to 46 µM. The gist of the method:
as §2

For assay [9], the system named is KB-3-1. Kind of assay: Cytotoxic Profiling of Annotated Libraries Using Quantitative High-Throughput Screening (AID 1296008). The conditions noted are these: Five cell lines viability, CellTiter-Glo ATP luminescence, 48-72 h; max response: stronger effect = lower value. The gist of the method:
as §1

For assay [10], the system named is HACAT. Kind of assay: qHTS assay to identify novel small-molecules to repurpose for Merkel cell carcinoma treatment (AID 1296009). The conditions noted are these: MCC and control cell lines, CellTiter-Glo viability, 72 h; series mostly up to 44.8 µM. Summed up:
as §2

Values joined by “and” are separate entries in the source; they are usually repeats but may differ in a detail not shown here. Identical values can stand only once. Results filed as inconclusive are left out. Some compounds were tested as several samples or in several runs, with calls that do not always agree. Active and inactive are the calls of the source. Calls come from the whole dose curve; as a rule, active = well fitted inhibition curve with a large enough effect; inconclusive = small, poorly fitted or top-dose-only effect; inactive = flat fitted curve, though single readings scatter.
% is set by controls: 0 for no effect and ±100 for the full control effect; potency is the fitted concentration of half-maximal effect.
Note: nearly all actives have a fitted effect of over 60% in size.

`Cn1ccc2cc3c(cc21)CCN3C(=O)Nc1cccnc1`: the max response in assay [1] is -6.32% (inactive); in [2], -20.9% (inactive); in assay [3], -2.9% (inactive); in [4] it was 0.531% (inactive). In addition, the compound was called inactive in [1], in [2], in assay [4] and in assay [5]. Also, the Potency entry in [6], in [7] and in [8] was “inactive” in each case.

For the compound `N[C@@H](Cc1c[nH]c2ccc(O)cc12)C(=O)O`, the max response in assay [1] was -11.6% (inactive); in assay [2], 2.68% (inactive); in assay [9] it was 5.77% (inactive) and -8.69% (inactive); in assay [4], -0.603% (inactive) and 4.53% (inactive). Besides, the compound was classed as inactive in assay [1], in [2], in assay [3], in assay [10] and in [5]. The Potency entry in assay [6] and in assay [8] was “inactive” throughout.

`O=C1N(c2ccccc2)c2ccccc2C1(Cc1ccncc1)Cc1ccncc1`: the max response in [1] was -6.52% (inactive) and 2.8% (inactive); in [2], 2.06% (inactive); in assay [3] it was 2.97% (inactive); in assay [4], -1.99% (inactive) and -3.96% (inactive). For the same compound, the call in assay [2], in assay [3], in [10] and in assay [5] was inactive. Also, the Potency entry in [6], in assay [7] and in assay [8] was “inactive” in each case.

Take `Cc1ccc(-c2cc(C(F)(F)F)nn2-c2ccc(S(N)(=O)=O)cc2)cc1`: the max response was -3.61% (inactive) in [1]; -17.2% (inactive) in assay [2]; 4.57% (inactive) and -3.85% (inactive) in assay [3]; -4.37% (inactive) and -12.4% (inactive) in assay [9]; 4.24% (inactive) in [4]. Also, the compound was classed as inactive in assay [1], in assay [3], in assay [9] and in assay [10]. Moreover, the Potency result in assay [6], in [7] and in assay [8] was “inactive” each time.

For `Nc1nc2c(ncn2COC(CO)CO)c(=O)[nH]1`, the max response in assay [1] was 1.91% (inactive); in [2], -8.08% (inactive); in assay [3], -15.7% (inactive); in assay [9], 5.82% (inactive); in assay [4], -3.13% (inactive). Further, the Potency was 0.132 µM (active) in [2]; “inactive and 20.9 µM (active)” in [6]. Besides, the Potency entry in assay [8] was “inactive”.

On to `CCc1cccc2c3c([nH]c12)C(CC)(CC(=O)O)OCC3` (stereo not given), for which the max response was -0.931% (inactive) in assay [1]; 1.01% (inactive) in assay [2]; 2.9% (inactive) in assay [3]; -15.8% (inactive) and -6.31% (inactive) in [9]; 3.41% (inactive) and -0.401% (inactive) in [4]. In addition, the result in assay [2], in assay [3], in [10] and in assay [5] was inactive. For the same compound, the Potency result in [6], in assay [7] and in assay [8] was “inactive” each time.

With `Clc1ccc2nsnc2c1NC1=NCCN1`, the max response in assay [1] was 0.544% (inactive) and 2.61% (inactive); in assay [2] it was -8.03% (inactive); in assay [3] it was 2.64% (inactive); in [9], -0.508% (inactive) and 0.187% (inactive); in [4] it was 1.46% (inactive). Further, the outcome in assay [2], in assay [3], in assay [4], in assay [10] and in assay [5] was inactive. In addition, the Potency result in assay [6] and in assay [8] was “inactive” each time.

For `CCOC(=O)C(C)(C)Oc1ccc(Cl)cc1`, the max response is 2.19% (inactive) and -5.27% (inactive) in assay [1]; 4.89% (inactive) in assay [2]; 9.24% (inactive) and 4.33% (inactive) in [9]. The compound was classed as inactive in [2], in assay [3], in [4], in assay [10] and in assay [5]. Also, the Potency result in assay [6], in assay [7] and in assay [8] was “inactive” in each case.

As to `C[C@H]1c2cccc(O)c2C(O)=C2C(=O)[C@]3(O)C(O)=C(C(N)=O)C(=O)[C@@H](N(C)C)[C@@H]3[C@@H](O)[C@@H]21`, the max response is -2.19% (inactive) in [1]; -8.48% (inactive) in assay [2]; 10.8% (inactive) and -8.7% (inactive) in assay [9]; 1.59% (inactive) in [4]. The compound was classed as inactive in assay [1], in [3], in assay [4] and in assay [10]. For the same compound, the Potency entry in assay [6], in [7] and in assay [8] was “inactive” in each case.

For the compound `COc1ccc(C2CNC(=O)C2)cc1OC1CCCC1` (stereo not given), the max response in [1] is -1.68% (inactive); in [2] it was 0.111% (inactive); in [3], -13.7% (inactive); in assay [4] it was -5.87% (inactive). In addition, the call in assay [1], in assay [2], in assay [3], in assay [4], in assay [10] and in assay [5] was inactive. The Potency result in assay [6] and in assay [8] was “inactive” in each case.

As to `O=C(c1ccc(F)cc1)C1CCN(CCn2c(=O)[nH]c3ccccc3c2=O)CC1`, the max response in assay [1] is -21.4% (inactive) and 4.56% (inactive); in [2], -0.877% (inactive) and -3.18% (inactive); in assay [3] it was -0.754% (inactive) and -2.78% (inactive) and -3.98% (inactive); in assay [9], -2.16% (inactive) and 6.29% (inactive). In addition, the compound was called inactive in assay [1] and in assay [4]. Further, the Potency result in [6] and in assay [8] was “inactive” throughout.

With `CC(C)(Oc1ccc(C2CC2(Cl)Cl)cc1)C(=O)O` (stereo not given), the max response in [1] is -2.5% (inactive); in assay [2] it was -10.2% (inactive); in [3], -0.292% (inactive). Further, the compound was classed as inactive in assay [1], in assay [3], in [9], in [4] and in assay [10]. Further, the Potency result in [6], in assay [7] and in assay [8] was “inactive” throughout.

With `NCCCCCC(=O)O`, the max response was -1.72% (inactive) in [1]; -1.96% (inactive) and 0.967% (inactive) in assay [2]; 14.6% (inactive) and 4.29% (inactive) in assay [9]; -2.83% (inactive) and -5.79% (inactive) in assay [4]. Besides, the result in assay [1], in [3] and in assay [10] was inactive. The Potency result in assay [6], in assay [7] and in [8] was “inactive” throughout.
